From PubChem BioAssay
ABHD5-PLIN5 inh: blocks binding of human ABHD5 to perilipin-5; Q00G26+Q8WTS1; Split G. princeps luciferase complementation, luminescence, 4 h; inhibition, % at 4 µM; 360,000 tested, 0.78% active; AID 602281;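 active means inhibition above the mean inhibition across every tested compound plus 3 SD, cut at about 22% in these data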
Exocytosis inh: lytic granule exocytosis inhibition; TALL-104 LAMP-1 surface exposure, flow cytometry; cells stimulated with thapsigargin and PMA; inhibition, % at 10 µM; 360,000 tested, 0.66% active;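 active means inhibition above about 55%, limit read from the data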
M18AAP inhibitor: PfM18AAP enzyme inhibition. inhibition, % at 7.35 µM. AID 1822. recombinant PfM18AAP, H-Glu-NHMec fluorogenic cleavage. 290,000 tested, 1.2% active;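 active means inhibition above the campaign mean inhibition over all tested compounds plus 3 SD, cut at about 28% in these data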
Platelet DG rel: platelet dense granule release activity; inhibition, %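 (compounds screened at 7.5 µM in platelet-rich plasma)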; human platelet-rich plasma, SFLLRN dense granule ATP release, luminescence; AID 1663; 300,000 tested, 0.22% active;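 active means mean replicate score, as percent of positive control, at or above 50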
Rce1 inhib: yeast Ras-converting enzyme inhibition; yeast membranes, quenched prenylated peptide cleavage fluorescence; Q03530; calls only; 290,000 tested, 0.27% active;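 active means fall in fluorescence gain of 50% or more versus controls, with final raw signal at or below 3038400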
Target sequence (Q03530 whole entry, looked up): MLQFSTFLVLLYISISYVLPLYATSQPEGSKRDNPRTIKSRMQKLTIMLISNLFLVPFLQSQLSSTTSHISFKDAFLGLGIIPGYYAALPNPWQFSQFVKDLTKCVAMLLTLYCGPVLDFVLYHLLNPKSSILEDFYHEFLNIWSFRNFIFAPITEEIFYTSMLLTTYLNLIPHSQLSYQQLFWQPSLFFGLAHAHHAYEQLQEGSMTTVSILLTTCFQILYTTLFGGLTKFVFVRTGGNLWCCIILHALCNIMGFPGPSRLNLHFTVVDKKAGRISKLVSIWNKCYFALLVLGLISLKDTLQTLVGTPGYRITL
Hits are given with their value; n = inactive; x = no result shown; + = active, no number. Shown are actives, neighbours in structure and some others; about 2.6% of the full set was active somewhere.

SMILES | ABHD5-PLIN5 inh | Exocytosis inh | M18AAP inhibitor | Platelet DG rel | Rce1 inhib
COC(C/C=C\C(=O)[C@H](C)OCc1ccccc1)OC | n | n | x | n | +
FC(F)(F)c1ccc(/C=N/n2c(COc3ccccc3)n[nH]c2=S)cc1 | n | n | n | n | n
COCc1nc2sc(C)c(C)c2c(=O)[nH]1 | n | n | n | n | n
OC(c1ccc2c(c1)OCO2)c1ncc(-c2ccccc2)[nH]1 (configuration not stated) | n | n | x | x | x
N=c1c(S(=O)(=O)c2ccc(Cl)cc2)cc2c(=O)n3ccccc3nc2n1Cc1ccco1 | 28 | n | n | n | n
CCc1nnc(NS(=O)(=O)c2ccc(NC(=S)NC(=O)/C=C/c3ccc(C(C)C)cc3)cc2)s1 | n | 90 | n | n | n
Cc1cc(-c2nnc(SCC(=O)Nc3nc(-c4ccccc4)cs3)o2)no1 | n | n | 30 | n | n
Fc1cccc(C2NC(=S)NC3=C2N2CCC3CC2)c1 (configuration not stated) | n | n | n | n | n
O=C1C=CC(=O)c2c(O)c(N3CCN(CCOCCO)CC3)c(Br)c(O)c21 | n | 62 | x | x | x
COc1cc2oc(=O)cc(-c3ccc(-c4ccc(C(F)(F)F)cc4)cc3)c2c(OC)c1OC | n | n | x | x | x
COc1ccccc1CNc1nc(NC(C)C)nc2ccsc12 | n | n | x | x | x
CC(=O)OCC(=O)[C@@]12OC3(CCCC3)O[C@@H]1C[C@H]1[C@@H]3CCC4=CC(=O)C=C[C@]4(C)[C@@]3(F)[C@@H](O)C[C@@]12C | n | n | n | n | +
CC(C)CN=Cc1c(O)c([N+](=O)[O-])cc2oc3c(c12)CCCC3 | n | 95.0 | n | n | n
COC(=O)CN1C(=S)N(c2ccc(OC)cc2)C(=O)/C1=C/c1ccc(N2CCOCC2)cc1 | n | n | n | n | n
Cc1cccc(-n2c(CNC(=O)c3cccc([N+](=O)[O-])c3C)n[nH]c2=S)c1 | n | n | 30.1 | n | n
Cc1nn(C)c(C)c1S(=O)(=O)Nc1ccc2c(c1)OCO2 | n | n | n | x | n
CNC(=S)/N=C(\Nc1ccc(C)cc1)c1ccccc1 | n | n | 30 | n | n
COCCCNC(=S)NNC(=O)c1ccccn1 | n | n | n | n | n
O=[N+]([O-])c1ccc(C(O)CN2CCN(c3ccccc3)CC2)cc1 (configuration not stated) | n | n | n | n | n
COc1cccc(C(=O)/C=C/c2ccc(SC)cc2)c1 | 22.7 | n | n | n | n
CS(=O)(=O)c1ccc(N)c(SSc2cc(S(C)(=O)=O)ccc2N)c1 | 82.6 | n | x | n | n
COc1ccc(-n2c(NC(=O)c3ccc(Br)o3)c(C#N)c3nc4ccccc4nc32)cc1 | x | x | n | n | n
COc1cc(Nc2c3ccccc3nc3ccccc23)cc(OC)c1OC | n | n | n | n | n
O=C(NCCCN1CCCC1=O)C1CCN(S(=O)(=O)c2cccc(C(F)(F)F)c2)CC1 | n | n | x | n | n
COc1cccc(C(=O)/C=C/Nc2cccc(O)c2)c1 | n | n | n | 67.6 | n
SMILES | ABHD5-PLIN5 inh | Exocytosis inh | M18AAP inhibitor | Platelet DG rel | Rce1 inhib
COc1ccc(-c2c(NC(=O)C(C)C)n(C)c3ccccc3c2=O)cc1 | n | n | n | n | n
Cc1nc(N2CCC(C)CC2)c2oc3ccccc3c2n1 | n | n | n | 60 | n
O=C(C[C@H]1C/C=C\C[C@H](NC(=O)OCC2c3ccccc3-c3ccccc32)C(=O)OC[C@H]2CCCN2C1=O)NCCO | n | 59 | x | x | x
CCN1CCN(c2cc(C)c3cc(NC(=S)N4CCN(c5ccccc5)CC4)ccc3n2)CC1 | n | 56.4 | n | n | n
CCOC(=O)c1cn(CC(=O)Nc2cccc(Cl)c2C)nn1 | n | n | n | n | n
O=C(CSCc1ccc(Cl)cc1)N/N=C/c1ccccc1 | n | n | n | n | n
N=c1c(S(=O)(=O)c2ccc(Br)cc2)cc2c(=O)n3ccccc3nc2n1Cc1ccco1 | 34 | n | n | n | n
C/C(=C\C(=O)c1ccccc1)Nc1ccc(N2CCOCC2)cc1 | n | n | n | n | n
O=C1/C(=C/c2ccc(N3CCOCC3)o2)SC(=Nc2ccccc2)N1CCc1c[nH]c2ccccc12 | 76.7 | 75.2 | n | n | n
O=C1NC(c2ccccc2)=C(c2ccccc2)C1=O | n | n | n | x | x
COC(=O)C(Cc1ccccc1)OS(N)(=O)=O (configuration not stated) | n | n | n | n | +
O=c1c2c3c(sc2n(CCN2CCCC2)c(=O)n1Cc1ccco1)CCCCC3 | n | n | n | n | n
O=C1c2cccc(O)c2C(=O)c2c(O)cc(CO)cc21 | x | x | x | n | n
NC(=S)N=Nc1c(O)n(Cc2ccc(F)cc2)c2ccccc12 | n | n | n | n | +
NC(=S)N=Nc1c(O)n(CCCl)c2ccc(Br)cc12 | n | 78.0 | n | n | n
CC1(C)Cc2c(cnn2-c2ccc(F)cc2)C(NC(=O)Cn2cncn2)C1 (configuration not stated) | n | n | n | n | n
CC(=O)N1CCN(c2ccc(Nc3ncnc4c3oc3ccccc34)cc2)CC1 | n | n | n | n | n
CCN1CCN(c2cc(C)c3cc(NC(=S)N4CCOCC4)ccc3n2)CC1 | n | n | n | n | n
O=C(c1cn(-c2ccccc2)nc1-c1cccs1)N1CCN(c2ccccc2)CC1 | n | n | n | n | +
CCCCNC(=O)Oc1c(Br)cc2sc(=O)oc2c1Br | x | x | 30 | x | x
Cc1oc2c(c(=O)c1C)C(=O)CC(c1ccccc1)C2 (configuration not stated) | n | n | n | n | n
Cn1c(CSc2nc3ccccc3s2)n[nH]c1=S | n | n | 30 | n | n
Cc1nc2cc(-c3ccccc3)sc2c(=O)n1N | n | n | n | 90 | n
CCCCN(CCCC)Cc1cc(=O)oc2cc(C)cc(C)c12 | n | n | x | x | x
Cc1ccc(-c2nnn(CC(=O)N(CC(=O)NC3CCCCC3)c3cnc4ccccc4c3)n2)o1 | n | n | 32 | n | n
SMILES | ABHD5-PLIN5 inh | Exocytosis inh | M18AAP inhibitor | Platelet DG rel | Rce1 inhib
Cc1cccc(OCCN2C(=O)C(=O)c3cc(C)ccc32)c1 | n | n | n | n | +
Nc1nnc(-c2ccncc2)s1 | n | n | n | n | +
COC(=O)[C@@]1(Cc2ccccc2)[C@@H]2C(=CC(=O)[C@H]2CC(=O)C(=O)N(C)C)CN1C(=O)c1ccccc1 | 31 | n | n | n | n
CSc1ccc(/C=C/C(=O)c2ccc(NC(=O)C(C)C)cc2)cc1 | 22.7 | n | n | n | n
CC(=O)c1ccc(N2CCN(C(=O)c3cn(Cc4ccccc4)nc3-c3cccnc3)CC2)c(F)c1 | n | n | x | x | x
O=C(NNS(=O)(=O)c1ccccc1)c1ccc([N+](=O)[O-])cc1 | n | n | 28.8 | n | n
CCOC(=O)n1c(=O)n(Cc2cccc(C)c2)c2ccccc21 | n | n | n | n | n
O=C(Cn1ccc2ccccc2c1=O)NCCC(=O)N1CCN(C2CCCCC2)CC1 | n | n | n | n | n
C=CCn1c(Sc2ncc([N+](=O)[O-])s2)n[nH]c1=O | n | 58 | n | n | n
